Consider 40 compounds from PubChem BioAssay (Tox21).

Each structure is given as a SMILES string. Several values for one entry are separate records, joined by “and”; a condition that tells them apart may be missing. Equal entries are not always repeated. Inconclusive results are not listed. Activity calls are given as the source filed them. Calls come from the whole dose curve; as a rule, active = well fitted inhibition curve with a large enough effect in the repeat runs; inconclusive = weak or mixed curves; inactive = no such curve, though single readings can be large or run the other way.
% is set by controls: 0 for no effect and ±100 for the full control effect; potency is the fitted concentration of half-maximal effect.

The assay deals with Cytochrome P450 3A4 (Homo sapiens) (UniProt P08684). Kind of assay: Cytochrome P450 Family 3 Subfamily A Member 4 (CYP3A4) small molecule antagonists: luciferase reporter qHTS assay (AID 1671201). Note: nearly all actives have a fitted effect of over 50% in size. Particulars: P450-Glo CYP3A4 enzyme, luciferin luminescence, 1 h; series mostly up to 115 µM; activity change, negative = inhibition: at the top concentration. An excerpt: National Center for Advancing Translational Sciences [NCATS]
Chain of Cytochrome P450 3A4 (Homo sapiens) (P08684 whole entry, looked up): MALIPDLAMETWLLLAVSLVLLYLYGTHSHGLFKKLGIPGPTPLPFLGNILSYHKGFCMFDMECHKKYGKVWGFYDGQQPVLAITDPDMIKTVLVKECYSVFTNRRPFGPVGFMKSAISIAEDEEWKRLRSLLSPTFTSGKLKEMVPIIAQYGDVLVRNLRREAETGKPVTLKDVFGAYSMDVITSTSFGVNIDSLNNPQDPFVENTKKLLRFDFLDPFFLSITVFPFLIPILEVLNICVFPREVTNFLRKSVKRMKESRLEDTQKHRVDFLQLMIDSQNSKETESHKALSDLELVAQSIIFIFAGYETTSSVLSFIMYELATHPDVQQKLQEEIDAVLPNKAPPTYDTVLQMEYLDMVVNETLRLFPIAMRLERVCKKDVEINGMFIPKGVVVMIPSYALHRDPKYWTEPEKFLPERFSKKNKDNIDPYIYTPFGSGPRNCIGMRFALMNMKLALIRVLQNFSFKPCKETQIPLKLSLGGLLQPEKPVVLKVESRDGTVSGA
U.S. Environmental Protection Agency [EPA]
National Institutes of Environmental Health Sciences [NIEHS]
National Toxicology Program [NTP]
U.S. Food and Drug Administration [FDA]
Cytochrome P450 (CYP) enzymes are membrane-bound hemeproteins that play a key role in metabolism of drugs and xenobiotics. Evaluation of the effect of chemicals on CYP isozymes is useful to minimize the adverse drug reactions and toxicities in drug development process. Tox21 chemicals were tested for their effect on CYP enzyme activities by using P450-Glo (TM) screening systems (Promega Corporation, Madison, WI). These systems provide a luminescent method containing proluciferin substrates and are converted to luciferin products by CYP isozymes. The luciferin products formed are detected with a luciferin detection reagent, and the amount of light produced is proportional to CYP activity. P450-Glo (TM) CYP3A4 screening system (Catalog. No. V9910) was used to detect the compounds that interfere in CYP3A4 activity. The positive control compound used for CYP3A4 assay is ketoconazole (Sigma-Aldrich, St. Louis, MO).
Tox21 Assay Protocol Summary:
Two ul of enzyme-substrate mix was dispensed into medium binding white/solid 1536-well plates (Greiner Bio-One North America Inc., Monroe, NC) using a BioRaptr Flying Reagent Dispenser (FRD, Beckman Coulter, Brea, CA). Compounds dissolved in DMSO and positive control (ketoconazole) were transferred to the assay plates at 23 nl using a Pintool station (Wako, San Diego, CA). The assay plates were incubated at room temperature for 10 min. Then 2 ul of NADPH regeneration solution was added to each well of the assay plates using an FRD and incubated at room temperature for 1 h. The reaction was stopped by adding 4 ul of detection reagent using an FRD and after 20 min incubation at room temperature the luminescence signal was measured using a ViewLux plate reader (Perkin Elmer, Shelton, CT). Data were expressed as relative luminescence units.
On the technique in general: A reporter such as luciferase makes a cellular process visible.
On to `COc1ccc(NC(=O)CC(C)=O)cc1`, for which the “activity change, negative = inhibition” value is 1.97% (inactive). Same read-out and setting: the value for `c1cnccn1` was 3.46% (inactive); that for `c1ccsc1` was 15.4% (inactive).

`Clc1nnc(Cl)c2ccccc12`: the “activity change, negative = inhibition” value is 7.54% (inactive). Regarding `O=c1[nH]c2ccccc2n1CCCN1CCN(C(c2ccccc2)c2ccccc2)CC1`, the “activity change, negative = inhibition” value was 87.1% [at 52.9 µM] (inactive).

On to `ClCCl`, for which the “activity change, negative = inhibition” value was 1.3% (inactive). With `Cc1ccc(C)cc1`, the “activity change, negative = inhibition” value was 8.53% (inactive). Regarding `CCOC(=O)NNc1ccc(N(CC)CC(C)O)nn1` (stereo not given), the “activity change, negative = inhibition” value was 1.31% [at 52.9 µM] (inactive). Consider `CC1(C)CCC[C@]2(C)[C@H]3CCO[C@]3(C)CC[C@@H]12`, for which the “activity change, negative = inhibition” value is -15.7% (inactive). On to `CC[C@H](C)COC(=O)/C=C/c1ccc(N=Cc2ccc(OC)cc2)cc1`, for which the Potency is 5.63 µM (active).

As to `Nc1ccc(C(=O)O)c(O)c1`, the “activity change, negative = inhibition” value is 9.63% [at 52.9 µM] (inactive).

Regarding `CCOC(=O)c1ccc(C2CCC(NC[C@H](O)COc3ccc(O)c(NS(C)(=O)=O)c3)CC2)cc1` (stereo not given in full), the “activity change, negative = inhibition” value is 157% (inactive).

In the case of `CCCCCCCC`, the “activity change, negative = inhibition” value is -18.4% (inactive).

For `CN(C)CCN1CCN(c2cccc(Cl)c2)C1=O`, the “activity change, negative = inhibition” value is 9.9% [at 52.9 µM] (inactive). With `C=Cc1ccccc1C=C`, the “activity change, negative = inhibition” value was -0.19% [at 300 µM] (inactive). Turning to `COc1cc(C)ccc1O`, the “activity change, negative = inhibition” value was 4.28% (inactive).

As to `CCCCCC/C=C\CCCCCCCC(=O)O`, the “activity change, negative = inhibition” value is 51.1% (inactive). In the case of `CCCCOC(=O)CC`, the “activity change, negative = inhibition” value is 8.06% (inactive). `CC(C)Cn1cnc2c(N)nc3ccccc3c21`: the activity change, negative = inhibition is 54.2% [at 23.6 µM] (inactive). With `CC(C)(C)CC(C)(C)c1ccc(Nc2ccc(C(C)(C)CC(C)(C)C)cc2)cc1`, the activity change, negative = inhibition was -20% [at 10.5 µM] (inactive). Same read-out and setting: to `Cc1cc(C)c(/C=C2\C(=O)Nc3ccccc32)[nH]1` belongs -31.1% [at 52.9 µM] (inactive). For the compound `Clc1ccnc(Cl)n1`, the “activity change, negative = inhibition” value was -1.04% (inactive). `[Cu+]`: the Potency was 39.9 µM (active). On to `C=CCCC(=O)/C=C/C1C(C)=CCCC1(C)C` (stereo not given), for which the Potency was 17.8 µM (active). As to `CC(C)(C)c1ccc(C(O)CCCN2CCC(C(O)(c3ccccc3)c3ccccc3)CC2)cc1` (stereo not given), the “activity change, negative = inhibition” value was 157% [at 52.9 µM] (inactive). On to `CC(C(=O)O)c1ccc2c(c1)[nH]c1ccc(Cl)cc12` (stereo not given), for which the “activity change, negative = inhibition” value is 20.9% [at 52.9 µM] (inactive). Regarding `OC[C@H]1O[C@H](O[C@H]2O[C@H](CO)[C@@H](O)[C@H](O)[C@H]2O)[C@H](O)[C@@H](O)[C@@H]1O`, the “activity change, negative = inhibition” value was 3.01% (inactive). On to `OC1CCCc2ccccc21` (stereo not given), for which the “activity change, negative = inhibition” value is 25.5% (inactive). Consider `Cc1cccc(C(=O)O)c1O`, for which the “activity change, negative = inhibition” value was 16.1% [at 52.9 µM] (inactive). In the case of `O=[N+]([O-])c1cccc(C(F)(F)F)c1`, the “activity change, negative = inhibition” value is 0.32% (inactive).

With `Cc1cc(-n2nc3ccc(Cl)cc3n2)c(O)c(C(C)(C)C)c1`, the “activity change, negative = inhibition” value is 0.445% [at 52.9 µM] (inactive).

`C=C(C)C(=O)OCCCCCCCCCC`: the “activity change, negative = inhibition” value was 1.15% (inactive). Consider `CC(C)OC(=O)C(O)(CC(=O)O)CC(=O)O`, for which the “activity change, negative = inhibition” value is 4.73% (inactive).

Take `O=C(O)[C@H](O)[C@@H](O)[C@H](O[C@@H]1O[C@H](CO)[C@H](O)[C@H](O)[C@H]1O)[C@H](O)CO`: the “activity change, negative = inhibition” value is 3.09% [at 52.9 µM] (inactive).

For the compound `CN1CCN2c3ccccc3Cc3ccccc3C2C1` (stereo not given), the “activity change, negative = inhibition” value was 37.7% [at 52.9 µM] (inactive). `CCCCCCCCCCCCCC[N+](C)(C)C`: the Potency entry was “inactive”.

On to `C=Cc1cccc(C)c1`, for which the Potency result was “inactive”.

Regarding `O=C(c1ccc(O)c(O)c1)c1ccc(O)cc1O`, the Potency was 5.63 µM (active).

Consider `Cc1c2ccccc2c(C)c2c1ccc1ccccc12`, for which the Potency was 22.2 µM (active) and 20 µM (active). On to `OC12N=C(c3ccccc3)SC1Cc1cc(Cl)ccc12` (stereo not given), for which the Potency was 31.7 µM (active).
